An excerpt weighted towards active compounds, which were near 3.4% of everything screened.
MITF primary = inhibitors of human MITF | O75030 | AlphaScreen MITF homodimerization, bead proximity signal | inhibition, % at 2.6 µM | 650,000 compounds, 0.91% hits; in the data active means inhibition above about 50%;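 further: 0% = vehicle wells with protein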
TEAD-YAP inh = TEAD-YAP interaction inhibition; 640,000 compounds, 1.4% hits; AID 1259422; HEK-TIYL cells, TEAD-Gal4/YAP UAS-luciferase luminescence; inhibition, % at 9.12 µM; in the data active means inhibition above about 32%;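 further: 0% = median of test compound wells and 100% = reference inhibitor wells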
GPR151 ag = human GPR151 activation. Q8TDV0. PathHunter beta-arrestin GPR151 cells, luminescence. activation, % at 11.2 µM. 650,000 compounds, 1% hits; in the data active means activation above about 4.9%;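 further: 0% = median of compound wells and 100% = cells with positive control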
FBW7 activator = human FBW7 E3 ligase activation, primary screen; normalized activity (activation), % at 26.1 µM; 650,000 compounds, 0.13% hits; AlphaScreen FBW7–phospho-cyclin E peptide binding, activator screen; AID 1259310; in the data active means normalized activity above about 1.9%;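 further: purified mutant Fbw7 with reduced substrate affinity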
Target sequence (Q969H0 whole entry, looked up): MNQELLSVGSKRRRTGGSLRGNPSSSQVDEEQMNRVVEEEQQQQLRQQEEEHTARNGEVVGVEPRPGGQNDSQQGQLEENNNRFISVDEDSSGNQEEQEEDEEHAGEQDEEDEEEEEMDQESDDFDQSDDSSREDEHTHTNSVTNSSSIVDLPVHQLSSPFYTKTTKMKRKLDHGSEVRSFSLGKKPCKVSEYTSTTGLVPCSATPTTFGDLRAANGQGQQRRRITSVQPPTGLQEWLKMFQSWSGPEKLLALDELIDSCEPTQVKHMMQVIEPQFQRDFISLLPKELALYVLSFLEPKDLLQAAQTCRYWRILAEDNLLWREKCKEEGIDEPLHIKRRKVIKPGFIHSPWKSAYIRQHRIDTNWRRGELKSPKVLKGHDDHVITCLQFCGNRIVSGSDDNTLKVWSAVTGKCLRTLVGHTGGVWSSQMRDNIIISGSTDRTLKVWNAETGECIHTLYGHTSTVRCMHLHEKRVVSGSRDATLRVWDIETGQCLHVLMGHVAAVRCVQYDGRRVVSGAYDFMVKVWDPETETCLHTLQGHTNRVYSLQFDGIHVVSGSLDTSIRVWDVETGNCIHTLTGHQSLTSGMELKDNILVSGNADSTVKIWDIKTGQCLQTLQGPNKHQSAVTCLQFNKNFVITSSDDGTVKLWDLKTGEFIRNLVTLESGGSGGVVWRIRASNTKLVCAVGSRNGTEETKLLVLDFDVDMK
MITF confirm = confirmation of human MITF inhibitors. shares compounds with MITF primary. AlphaScreen MITF homodimerization, biotin/His-MITF beads. inhibition, % at 2.6 µM. 4,700 compounds, 16% hits. AID 1259372;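 active means inhibition above a cutoff derived from the DMSO control wells, cut at about 28% in these data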;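 further: 0% = MITF dimer wells with DMSO only; inhibitors lower the bead chemiluminescence by keeping MITF from dimerizing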
AS interf DR = optically interferes with AlphaScreen signal in dose response; shares compounds with MITF primary; AlphaScreen optical interference counterscreen, cell-free; IC50, µM; 480 compounds, 6% hits; call rule not given here
AlphaScreen intf2 = counter-screen: compounds optically interfering with AlphaScreen. shares compounds with MITF primary. LysRS AlphaScreen counterscreen, signal interference, triplicate. inhibition, % at 2.6 µM. 4,700 compounds, 7.6% hits;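 active means inhibition above a cutoff derived from the DMSO control wells, cut at about 30% in these data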
* hit, by the source's call; · = no result shown.

SMILES | MITF primary | TEAD-YAP inh | GPR151 ag | FBW7 activator | MITF confirm | AlphaScreen intf2 | others
OC(CON=C1c2ccccc2-c2ccccc21)CN1CCNCC1 (configuration not stated) | 77* | -4 | 1 | -1 | 12 | 12
N[C@@H](C(=O)N[C@@H]1C(=O)N2C(C(=O)O)=C(CSC3CNNN3)CS[C@H]12)c1ccc(O)cc1 (some centres not stated) (tested in a mixture with another compound) | 63* | -1 | 2 | 0 | 72* | 29 | AS interf DR=0.67*
O=C1N[C@@H](CSCc2ccccc2)C(=O)N2CCN(C(=O)NCc3ccccc3)C[C@H]12 | 80* | 11 | -1 | 0 | 73* | -14 | AS interf DR=>6.5
COc1ccc(-c2cc(C3CC3)nc(SCC(N)=O)c2C#N)cc1 | 51* | 14 | -1 | 0 | -4 | -5
Cn1c(-c2ccc(Cl)cc2)cnc1NCc1ccc(C#N)cc1 | 54* | -7 | -1 | 0 | -10 | -13
O=C(Nc1ccc(Cl)cc1Cl)N1CCN2C(=O)[C@@H]3CSCN3C(=O)[C@H]2C1 | 70* | 6 | -1 | 0 | 66* | 0 | AS interf DR=>6.5
Cc1sc2ncnc(N(C)CCc3ccccn3)c2c1C | 73* | 2 | 0 | 0 | 4 | 2
C=CCNS(=O)(=O)c1cc(Cl)ccc1OCC | 13 | 5 | 3 | 0 | · | ·
COc1ccc([N+](=O)[O-])cc1N=Cc1cccc([N+](=O)[O-])c1 | 4 | -3 | -1 | 0 | · | ·
Oc1ccc(CCNc2ccnc(Nc3ccc4ncccc4c3)n2)cc1 | -1 | -4 | 3 | 0 | · | ·
O=C(O)c1c[nH]c2c(ccc3cccnc32)c1=O | 121* | · | -1 | · | 98* | 101*
CCOC(=O)c1ccc(NC(=O)CSc2ccc(F)cc2)cc1 | 54* | -3 | -1 | 0 | 4 | 12
COc1cc(C(=O)N2CCCc3ccccc32)cc(OC)c1OC | 10 | -1 | 1 | 0 | · | ·
CCOc1ccc(S(=O)(=O)Nc2ccc3oc(C)c(C(=O)OC(C)C)c3c2)cc1 | 10 | 8 | -1 | 1 | · | ·
O=C(CCN1N=C(c2ccccc2)CCC1=O)NCc1ccc(Cl)cc1 | -3 | -7 | 0 | 0 | · | ·
OCCN1CCN(c2nccnc2-c2ccccc2CO)CC1 | 0 | -2 | -1 | 0 | · | ·
CCCCN(C)C(=O)c1cc2c(=O)n3ccccc3nc2s1 | 1 | 5 | -4 | 0 | · | ·
NC(=O)c1ccc(-c2cccs2)s1 | 59* | -6 | 0 | 0 | 39* | 3 | AS interf DR=>7.3
Cc1ccc(C2(C)NC(=O)N(CC(=O)N3CCC(C)CC3)C2=O)cc1 (configuration not stated) | -6 | 14 | 2 | 0 | · | ·
CC(=O)c1ccc(-n2c(-c3cc(-c4ccco4)[nH]n3)n[nH]c2=S)cc1 | 61* | -8 | 1 | 0 | 22 | 37*
COc1ccc(-n2c(/C=C/N(C)C)c([N+](=O)[O-])c3ccc(O)c(COC(C)=O)c32)cc1 | 15 | 12 | 0 | 0 | · | ·
CCOc1cc(-c2ccc(I)o2)cc(=O)c2c(C)oc(C)c12 | 58* | -2 | -1 | 0 | 37* | -2
Clc1cc2c(c3ncccc13)OCN(Cc1cccnc1)C2 | 94* | 84* | 0 | -1 | 96* | 100*
c1nc(NCCN2CCOCC2)c2c3c(sc2n1)CCCC3 | -4 | -6 | 1 | 0 | · | ·
C/C(=N\Nc1nc2ccccc2[nH]1)c1ccccn1 | 105* | 74* | -5 | -1 | 110* | 99*
SMILES | MITF primary | TEAD-YAP inh | GPR151 ag | FBW7 activator | MITF confirm | AlphaScreen intf2 | others
c1ccc(C2C3=C(CCCC3)SC3=C2CCCC3)cc1 | 70* | 7 | 0 | 0 | -1 | -7
O=[N+]([O-])c1ccc(N2CCN(S(=O)(=O)c3ccccc3)CC2)cc1NC1CC1 | 71* | 4 | -1 | 0 | 7 | 10
COc1ccc(CN2CCN(Cc3ccccc3OC)CC2)c(OC)c1 | 78* | 4 | 1 | 0 | 9 | 15
CC(C)(C)OC(=O)/C(C#N)=C1\CCC(C2CC/C(=C(/C#N)C(=O)OC(C)(C)C)N2)N1 (configuration not stated) | 3 | 1 | 0 | 0 | · | ·
CC(C)(C)C(=O)CN1C(=O)COc2ccccc21 | 67* | -21 | 3 | 0 | 12 | 8
COc1ccc(CN2CCN(Cc3cc(OC)c(OC)cc3[N+](=O)[O-])CC2)c(OC)c1 | 80* | 2 | 0 | 0 | 10 | 12
COc1ccc(C2=CC(c3cc(OC)ccc3OC)n3nnnc3N2)cc1 (configuration not stated) | 4 | -4 | 0 | 0 | · | ·
COc1ccc(-c2cc(C)cc3c2OC(CNC(=O)CC(C)C)C3)nn1 (configuration not stated) | 11 | -1 | 0 | 0 | · | ·
O=S1(=O)CCC(N2COc3c(cc(Cl)c4cccnc34)C2)C1 (configuration not stated) | 55* | 14 | 0 | -1 | 39* | 91*
O=C(/C=C/c1ccc(F)cc1)c1ccc(N2CCOCC2)cc1 | 2 | -13 | 1 | 0 | · | ·
Cc1ccc(OCCCCN2CC(C)OC(C)C2)c([N+](=O)[O-])c1 (configuration not stated) | 63* | 4 | 3 | 0 | -9 | -5
COc1ccc(N2C(=O)C3CCCCC3C2=O)cc1NC(=O)c1ccc(Cl)cc1Cl (configuration not stated) | 76* | 8 | 0 | 0 | 8 | 20
CCn1c(=O)c2c(nc(SCC(=O)N3C(C)CCCC3C)n2C)n(C)c1=O (configuration not stated) | 4 | 1 | -1 | 0 | · | ·
Clc1cc(Br)ccc1OCCCn1ccnc1 | 43 | 4 | 0 | 0 | · | ·
CCOC(=O)C1=C(O)/C(=C\c2ccc3c(c2)OCO3)SC1=Nc1ccc([N+](=O)[O-])cc1 | 9 | -24 | 3 | 0 | · | ·
N#Cc1c(-c2ccc(F)cc2)cc(-c2cccs2)nc1SCCN1CCCCCC1 | 2 | 5 | 0 | 0 | · | ·
CC(C)CCNC(=O)c1c(O)c2cccc3c2n(c1=O)CCC3 | 1 | -10 | 0 | 0 | · | ·
O=C(NCC1CCCO1)C1CCCN(S(=O)(=O)N2CCC3(CC2)OCCO3)C1 (configuration not stated) | 8 | 5 | 1 | 1 | · | ·
O=c1c(-c2ccccc2)c(N2CCN(c3cccc(Cl)c3)CC2)c1=O | -10 | 1 | 0 | 0 | · | ·
Nc1nnc(SCC(=O)N2c3ccccc3Sc3ccc(Cl)cc32)s1 | 15 | -5 | 0 | 0 | · | ·
COc1cc(CN(C)CCc2ccccn2)cc(OC)c1OC | 74* | 3 | 0 | 0 | 12 | 19
Nc1nc(CSc2nnc(-c3cccc(F)c3)n2-c2ccccc2)nc(N2CCOCC2)n1 | 51* | -9 | -1 | 0 | 7 | 7
COC(=O)Cn1nnc2c(cnn2-c2ccccc2)c1=O | 10 | -39 | -3 | 1 | · | ·
COc1ccccc1CNC(=O)CN1CCN(C)CC1 | 80* | -6 | 0 | 0 | 4 | 13
CC(C)C(=O)Nc1ccc(NC(=O)C2CC2)cn1 | 4 | -3 | 2 | 0 | · | ·
Cc1cc(C(C)(C)C)ccc1OCCn1ccnc1 | 70* | 1 | -2 | 0 | 4 | 15
